# From the supplement of paper PMC8728848
# This excerpt belongs to a sample that is enriched for the strongest signals.
# Key:
# Test in all cases: glycan array binding signal (z-score within array); higher = stronger binding
# Conditions in all cases: glycan notation: IUPAC condensed, linker removed
# [1] = target: Fuc(a1-2)Gal(b1-3)GlcNAc(b1-2)Man(a1-3)[Fuc(a1-2)Gal(b1-3)GlcNAc(b1-2)Man(a1-6)]Man(b1-4)GlcNAc(b1-4)GlcNAc
# Method in brief: (§1)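 Glycan array binding is given as a within-array Z-score, which can be read as non-binding when negative. The arrays, 3228 of them, came from the Consortium for Functional Glycomics database and were retained only where the protein sequence was available. Z-scores were averaged across arrays of the same protein sequence at different concentrations or buffers and across linkers.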
# [2] = target: Fuc(a1-2)Gal(b1-3)[Fuc(a1-4)]GlcNAc(b1-2)Man(a1-3)[Fuc(a1-2)Gal(b1-3)[Fuc(a1-4)]GlcNAc(b1-2)Man(a1-6)]Man(b1-4)GlcNAc(b1-4)[Fuc(a1-6)]GlcNAc(b1-4)[Fuc(a1-6)]GlcNAc
# Method in brief: as §1
# [3] = target: Fuc(a1-2)Gal(b1-4)GlcNAc(b1-2)Man(a1-3)[Fuc(a1-2)Gal(b1-4)GlcNAc(b1-2)Man(a1-6)]Man(b1-4)GlcNAc(b1-4)GlcNAc
# Method in brief: as §1
# [4] = target: Fuc(a1-2)Gal(b1-4)[Fuc(a1-3)]GlcNAc(b1-3)GalNAc
# Method in brief: as §1
# [5] = target: Fuc(a1-2)[Gal(a1-3)]Gal(b1-3)GalNAc(b1-3)Gal(a1-4)Gal(b1-4)Glc
# Method in brief: as §1
# [6] = target: Fuc(a1-2)[Gal(a1-3)]Gal(b1-3)GlcNAc(b1-2)Man(a1-3)[Fuc(a1-2)[Gal(a1-3)]Gal(b1-3)GlcNAc(b1-2)Man(a1-6)]Man(b1-4)GlcNAc(b1-4)[Fuc(a1-6)]GlcNAc
# Method in brief: as §1
# [7] = target: Fuc(a1-2)[GalNAc(a1-3)]Gal(b1-3)GalNAc(a1-3)[Fuc(a1-2)]Gal(b1-4)GlcNAc
# Method in brief: as §1
# [8] = target: Fuc(a1-2)[GalNAc(a1-3)]Gal(b1-3)GlcNAc(b1-2)Man(a1-3)[Fuc(a1-2)[GalNAc(a1-3)]Gal(b1-3)GlcNAc(b1-2)Man(a1-6)]Man(b1-4)GlcNAc(b1-4)GlcNAc
# Method in brief: as §1
# [9] = target: Fuc(a1-2)[GalNAc(a1-3)]Gal(b1-4)GlcNAc(b1-2)Man
# Method in brief: as §1
# [10] = target: Fuc(a1-2)[GalNAc(a1-3)]Gal(b1-4)GlcNAc(b1-6)GalNAc
# Method in brief: as §1
# [11] = target: Fuc(a1-3)[Gal(b1-4)]GlcNAc(b1-6)GalNAc
# Method in brief: as §1
# Fuc(b1-3)GlcNAc = target: Fuc(b1-3)GlcNAc
# Method in brief: as §1
# Gal(a1-3)Gal = target: Gal(a1-3)Gal
# Method in brief: as §1
# [12] = target: Gal(a1-3)Gal(b1-4)[Fuc(a1-3)]GlcNAc
# Method in brief: as §1
# [13] = target: Gal(a1-4)Gal(b1-4)GlcNAc(b1-2)Man(a1-3)[Gal(a1-4)Gal(b1-4)GlcNAc(b1-2)Man(a1-6)]Man(b1-4)GlcNAc(b1-4)GlcNAc
# Method in brief: as §1
# [14] = target: Gal(b1-3)GlcNAc(b1-3)Gal(b1-4)GlcNAc(b1-3)Gal(b1-4)GlcNAc(b1-2)[Gal(b1-3)GlcNAc(b1-3)Gal(b1-4)GlcNAc(b1-3)Gal(b1-4)GlcNAc(b1-6)]Man(a1-6)[Gal(b1-3)GlcNAc(b1-3)Gal(b1-4)GlcNAc(b1-3)Gal(b1-4)GlcNAc(b1-2)Man(a1-3)]Man(b1-4)GlcNAc(b1-4)[Fuc(a1-6)]GlcNAc
# Method in brief: as §1
# [15] = target: Gal(b1-3)GlcNAc(b1-3)GalNAc
# Method in brief: as §1
# [16] = target: Gal(b1-3)[Neu5Ac(a2-6)]GlcNAc(b1-4)Gal(b1-4)Glc
# Method in brief: as §1
# Gal(b1-4)Gal = target: Gal(b1-4)Gal
# Method in brief: as §1
# [17] = target: Gal(b1-4)GlcNAc(b1-2)Man(a1-3)[Gal(b1-4)GlcNAc(b1-2)Man(a1-6)]Man(b1-4)GlcNAc(b1-4)[Fuc(a1-6)]GlcNAc
# Method in brief: as §1
# [18] = target: Gal(b1-4)GlcNAc(b1-2)[Gal(b1-4)GlcNAc(b1-4)]Man(a1-3)[GlcNAc(b1-4)][Gal(b1-4)GlcNAc(b1-2)[Gal(b1-4)GlcNAc(b1-6)]Man(a1-6)]Man(b1-4)GlcNAc(b1-4)GlcNAc
# Method in brief: as §1
# [19] = target: Gal(b1-4)GlcNAc(b1-3)Gal(b1-3)GlcNAc
# Method in brief: as §1
# [20] = target: Gal(b1-4)GlcNAc(b1-3)Gal(b1-4)GlcNAc(b1-2)Man(a1-3)[Gal(b1-4)GlcNAc(b1-3)Gal(b1-4)GlcNAc(b1-2)Man(a1-6)]Man(b1-4)GlcNAc(b1-4)[Fuc(a1-6)]GlcNAc
# Method in brief: as §1
# [21] = target: Gal(b1-4)GlcNAc(b1-3)Gal(b1-4)GlcNAc(b1-2)[Gal(b1-4)GlcNAc(b1-3)Gal(b1-4)GlcNAc(b1-6)]Man(a1-6)[Gal(b1-4)GlcNAc(b1-3)Gal(b1-4)GlcNAc(b1-2)Man(a1-3)]Man(b1-4)GlcNAc(b1-4)GlcNAc
# Method in brief: as §1
# [22] = target: Gal(b1-4)GlcNAc(b1-3)Gal(b1-4)GlcNAc(b1-2)[Gal(b1-4)GlcNAc(b1-3)Gal(b1-4)GlcNAc(b1-6)]Man(a1-6)[Gal(b1-4)GlcNAc(b1-3)Gal(b1-4)GlcNAc(b1-2)Man(a1-3)]Man(b1-4)GlcNAc(b1-4)[Fuc(a1-6)]GlcNAc
# Method in brief: as §1
# [23] = target: Gal(b1-4)GlcNAc(b1-3)Gal(b1-4)GlcNAc(b1-3)Gal(b1-4)GlcNAc(b1-3)Gal(b1-4)GlcNAc(b1-2)Man(a1-3)[Gal(b1-4)GlcNAc(b1-3)Gal(b1-4)GlcNAc(b1-3)Gal(b1-4)GlcNAc(b1-3)Gal(b1-4)GlcNAc(b1-2)Man(a1-6)]Man(b1-4)GlcNAc(b1-4)GlcNAc
# Method in brief: as §1
# [24] = target: Gal(b1-4)GlcNAc(b1-3)[GlcNAc(b1-6)]Gal(b1-4)GlcNAc
# Method in brief: as §1
# [25] = target: Gal3S(b1-3)[Fuc(a1-4)]GlcNAc
# Method in brief: as §1
# Gal6S(b1-3)GlcNAc6S = target: Gal6S(b1-3)GlcNAc6S
# Method in brief: as §1
# Gal6S(b1-4)GlcNAc = target: Gal6S(b1-4)GlcNAc
# Method in brief: as §1
# [26] = target: GalNAc(b1-4)GlcNAc(b1-2)Man(a1-3)[GalNAc(b1-4)GlcNAc(b1-2)Man(a1-6)]Man(b1-4)GlcNAc(b1-4)GlcNAc
# Method in brief: as §1
# GalNAc3S(b1-4)GlcNAc = target: GalNAc3S(b1-4)GlcNAc
# Method in brief: as §1
# [27] = target: GlcNAc(b1-2)Man(a1-3)[GlcNAc(b1-2)Man(a1-6)]Man(b1-4)GlcNAc(b1-4)GlcNAc
# Method in brief: as §1
# [28] = target: GlcNAc(b1-3)Gal(b1-4)GlcNAc(b1-3)Gal(b1-4)GlcNAc(b1-3)Gal(b1-4)GlcNAc(b1-2)Man(a1-3)[GlcNAc(b1-3)Gal(b1-4)GlcNAc(b1-3)Gal(b1-4)GlcNAc(b1-3)Gal(b1-4)GlcNAc(b1-2)Man(a1-6)]Man(b1-4)GlcNAc(b1-4)GlcNAc
# Method in brief: as §1
# [29] = target: GlcNAc(b1-3)[GlcNAc(b1-6)]GalNAc
# Method in brief: as §1
# [30] = target: GlcNAc(b1-4)GlcNAc(b1-4)GlcNAc(b1-4)GlcNAc(b1-4)GlcNAc
# Method in brief: as §1
# [31] = target: Man(a1-2)Man(a1-3)[Man(a1-2)Man(a1-6)]Man
# Method in brief: as §1
# [32] = target: Man(a1-2)Man(a1-3)[Man(a1-6)]Man(a1-6)[Man(a1-2)Man(a1-3)]Man(b1-4)GlcNAc(b1-4)GlcNAc
# Method in brief: as §1
# [33] = target: Neu5Ac(a2-3)Gal(b1-4)GlcNAc(b1-2)Man(a1-3)[GlcNAc(b1-4)][Neu5Ac(a2-3)Gal(b1-4)GlcNAc(b1-2)Man(a1-6)]Man(b1-4)GlcNAc(b1-4)GlcNAc
# Method in brief: as §1
# [34] = target: Neu5Ac(a2-3)Gal(b1-4)GlcNAc(b1-2)Man(a1-3)[Neu5Ac(a2-6)Gal(b1-4)GlcNAc(b1-2)Man(a1-6)]Man(b1-4)GlcNAc(b1-4)GlcNAc
# Method in brief: as §1
# [35] = target: Neu5Ac(a2-3)Gal(b1-4)GlcNAc(b1-3)[Neu5Ac(a2-3)Gal(b1-4)GlcNAc(b1-6)]GalNAc
# Method in brief: as §1
# [36] = target: Neu5Ac(a2-3)Gal(b1-4)[Fuc(a1-3)]GlcNAc(b1-3)Gal(b1-4)GlcNAc
# Method in brief: as §1
# Neu5Ac(a2-6)Gal(b1-4)Glc = target: Neu5Ac(a2-6)Gal(b1-4)Glc
# Method in brief: as §1
# [37] = target: Neu5Ac(a2-6)GalNAc(b1-4)GlcNAc6S
# Method in brief: as §1
# [38] = target: Neu5Ac(a2-8)Neu5Ac(a2-8)Neu5Ac(a2-3)Gal(b1-4)Glc
# Method in brief: as §1
# [39] = target: Neu5Ac(a2-8)Neu5Gc(a2-3)Gal(b1-4)GlcNAc
# Method in brief: as §1
# [40] = target: Neu5Gc(a2-8)Neu5Ac(a2-3)Gal(b1-4)GlcNAc
# Method in brief: as §1
# [41] = target: Neu5Gc(a2-8)Neu5Gc(a2-3)Gal(b1-4)GlcNAc(b1-3)Gal(b1-4)GlcNAc
# Method in brief: as §1
binder,measurement,setting,value
PX14375l-pdi-526-25-526 (Parabacteroides distasonis) (protein) DEEPKSTLTDVAYYKTQSQMESNVNYLYRTGAIGSYVDFGSAYIGPFASIQEELTGYFSNSYEGQEIVCRYTRELTRQQNTMQLASKMDKVWDDCYRGINVANGAIKHMPEVPMDQATADRLTAEAKFFRAFNYFYLVKTFGAVPFYTDPYELAENMELPRTETSTIYNQIESDLKDAMNVLPEATFAANGHRITKYVAAMTLTDVYMYQHKYAEAAETVRIVVNSNHKLTTNDDLAMNSAFNKLRSTDDLDEAIYAYEYDNQISPSNWLPTYAFDGDASSNGLFGTYAITQKVHGPNDRYLNIYESNDLRRQPNQFYHWTYTNPKTGKVWNSVGNAACCWYYYDEDALLTTGRGTKDWNVYRYAEALLDAAESIAQSTGVTAEAAGYLAQVKARANMEGKTAAEIASSLQSMGKQAFIEECWTERLRELPLEFKMWDMCVRTGMFPNISETTPGQVTYIPLVGAKNASGATIKESDLLWPLSVNEIQRNPSLTQNEGYSAK,glycan array binding signal (z-score),[1],-0.052
same,glycan array binding signal (z-score),[2],0.236
same,glycan array binding signal (z-score),[3],3.23
same,glycan array binding signal (z-score),[4],3.32
same,glycan array binding signal (z-score),[5],-0.21
same,glycan array binding signal (z-score),[6],0.373
same,glycan array binding signal (z-score),[7],-0.255
same,glycan array binding signal (z-score),[8],2.42
same,glycan array binding signal (z-score),[9],-0.233
same,glycan array binding signal (z-score),[10],-0.22
same,glycan array binding signal (z-score),[11],2.66
same,glycan array binding signal (z-score),Fuc(b1-3)GlcNAc,-0.225
same,glycan array binding signal (z-score),Gal(a1-3)Gal,-0.181
same,glycan array binding signal (z-score),[12],-0.3
same,glycan array binding signal (z-score),[13],1.19
same,glycan array binding signal (z-score),[14],8.4
same,glycan array binding signal (z-score),[15],-0.323
same,glycan array binding signal (z-score),[16],-0.125
same,glycan array binding signal (z-score),Gal(b1-4)Gal,-0.301
same,glycan array binding signal (z-score),[17],0.272
same,glycan array binding signal (z-score),[18],3.87
same,glycan array binding signal (z-score),[19],-0.16
same,glycan array binding signal (z-score),[20],4.03
same,glycan array binding signal (z-score),[21],4.11
same,glycan array binding signal (z-score),[22],0.091
same,glycan array binding signal (z-score),[23],16.7
same,glycan array binding signal (z-score),[24],-0.154
same,glycan array binding signal (z-score),[25],-0.094
same,glycan array binding signal (z-score),Gal6S(b1-3)GlcNAc6S,9.53
same,glycan array binding signal (z-score),Gal6S(b1-4)GlcNAc,-0.026
same,glycan array binding signal (z-score),[26],-0.068
same,glycan array binding signal (z-score),GalNAc3S(b1-4)GlcNAc,-0.071
same,glycan array binding signal (z-score),[27],-0.225
same,glycan array binding signal (z-score),[28],-0.168
same,glycan array binding signal (z-score),[29],-0.1
same,glycan array binding signal (z-score),[30],-0.095
same,glycan array binding signal (z-score),[31],-0.022
same,glycan array binding signal (z-score),[32],-0.236
same,glycan array binding signal (z-score),[33],-0.214
same,glycan array binding signal (z-score),[34],-0.134
same,glycan array binding signal (z-score),[35],-0.205
same,glycan array binding signal (z-score),[36],0.129
same,glycan array binding signal (z-score),Neu5Ac(a2-6)Gal(b1-4)Glc,0.019
same,glycan array binding signal (z-score),[37],0.114
same,glycan array binding signal (z-score),[38],-0.12
same,glycan array binding signal (z-score),[39],2.74
same,glycan array binding signal (z-score),[40],-0.206
same,glycan array binding signal (z-score),[41],-0.201
